Screening results deposited in PubChem by several laboratories.
An excerpt weighted towards active compounds, which were near 7.1% of everything screened.
Cav3 T inh: Cav3.2 calcium influx blockers – cell-based, Fluo-4 calcium fluorescence, FDSS, MLSMR library, primary screen. 100,000 compounds, 4% hits. Cav3.2-expressing cells; hits give low values. B-score at 10 µM. Voltage-dependent T-type calcium channel subunit alpha-1H (Homo sapiens), O95180. AID 449739, 2010;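 active = single-dose well whose peak fluorescence ratio is a statistical outlier from its plate by either plate-standardised score or position-corrected B-score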
M1 antag: antagonists of rat M1 muscarinic receptor; Muscarinic acetylcholine receptor M1 (Rattus norvegicus), P08482; CHO-M1 cells, Fluo-4 calcium, ACh EC80 antagonist mode; hits give low values; B-score at 10 µM; 64,000 compounds, 3.4% hits; AID 628, 2007;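 active = calcium fluorescence response, raw or row-and-column corrected B-score, differing from the plate sample mean either way at a set confidence level, mostly lower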
Pyk2 oligo antag: antagonists of Pyk2 self-association, primary screen, Q293 cells, FERM NanoBiT luminescence, HTS. z-score (the deposit names both 25 µM and 10 µM). 99,000 compounds, 0.83% hits. hits give low values;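 active = Z-score of -3 or lower, scaled per plate to the spread of control and sample wells; inactive = z-score above -3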;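 note: negative z-score means lost luminescence so less FERM oligomerization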
M1 agonist: M1 muscarinic receptor agonists, primary screen, CHO-M1 cells, Fluo-4 calcium, agonist mode. Muscarinic acetylcholine receptor M1. Fluo-4 calcium fluorescence; hits give high values. B-score at 10 µM. 64,000 compounds, 3% hits;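 active = fluorescence rise, raw or as B-score row- and column-corrected plate score, outside the 99.7% band of its plate's samples, either direction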
Each line names hits and unclear results; the compound was inactive in the other large screens.

Cc1nnc(SCCn2c(N3CCN(c4ccccc4)CC3)nc3c2c(=O)n(C)c(=O)n3C)s1	none (no result: Cav3 T inh, Pyk2 oligo antag)
CCOc1cc2c(cc1OCC)C(c1cc(OC)c(O)c(OC)c1)NCC2 (centres undefined)	none (no result: Cav3 T inh, Pyk2 oligo antag)
COC(=O)CSc1snnc1-c1ccc(Cl)cc1Cl	none (no result: M1 antag, M1 agonist)
CCc1ccc2c(c1)C(c1ccc([N+](=O)[O-])cc1)=NNC(c1ccc(F)cc1)=N2	none (no result: M1 antag, M1 agonist)
Cc1noc(C)c1C(=O)OCC(=O)NC(c1ccccc1)c1ccccc1	none (no result: M1 antag, M1 agonist)
CN1CCN(c2ccc(Cl)cc2NC(=O)C2COc3ccccc3O2)CC1 (centres undefined)	Cav3 T inh -4.54
CC(C)CC(CO)N1CCN(C(=O)c2cccc(C(F)(F)F)c2)CCC1=O (centres undefined)	none (no result: M1 antag, Pyk2 oligo antag, M1 agonist)
CN(C)S(=O)(=O)c1ccc(N2CCCC2)c(C(=O)NC(c2ccccc2)c2ccccc2)c1	Cav3 T inh -4.3 (no result: M1 antag, M1 agonist)
CCCC(=O)Nc1ccc2nc(SCC(=O)Nc3ccc(N4CCOCC4)c(Cl)c3)sc2c1	Pyk2 oligo antag -3.5 (no result: M1 antag, M1 agonist)
CCN(C(N)=S)c1ccccc1	none (no result: M1 antag, M1 agonist)
Cc1ccccc1-n1nc2c(c1NC(=O)c1c(-c3ccccc3Cl)noc1C)CSC2	Cav3 T inh -5.93
COc1ccc(/C=C/C(=O)Nc2sc3c(c2C(=O)NCc2cccnc2)CCCC3)cc1	none (no result: M1 antag, M1 agonist)
COc1ccc(-n2c(Cc3cccn3C)nnc2SCC(=O)NCc2ccc(F)cc2)cc1	Cav3 T inh -7.1 (no result: Pyk2 oligo antag)
COC(=O)C1=C(C)NC(C)=C(C(=O)OCCN(C)Cc2ccccc2)C1c1cccc([N+](=O)[O-])c1 (centres undefined)	Cav3 T inh -4.1 (no result: M1 antag, Pyk2 oligo antag, M1 agonist)
C=Cn1ccnc1P(=S)(c1ccc2c(c1)c1ccccc1n2CC)c1nccn1C=C	Cav3 T inh -5.18
Cc1cc(N2C(=O)C(O)=C(C(=O)c3ccco3)C2c2ccc(O)cc2)no1 (centres undefined)	none (no result: Cav3 T inh, M1 antag, M1 agonist)
Cc1cccc(NC(=O)C23CCC(C)(C2Br)C3(C)C)c1 (centres undefined)	Cav3 T inh -5.42 (no result: M1 antag, M1 agonist)
CCc1nnc(NC(=O)c2ccc(S(=O)(=O)N3CCCCCC3)cc2)s1	none
N#Cc1c(NC(=O)Cn2c(=O)oc3ccccc32)oc(-c2ccccc2)c1-c1ccccc1	Pyk2 oligo antag -3.8
Clc1ccc(-c2nc3ccccc3n2OCc2ccccc2)cc1	none (no result: M1 antag, M1 agonist)
CN1/C(=C\C(=O)COC(=O)CN2C(=O)C3CC=CCC3C2=O)C(C)(C)c2ccccc21 (centres undefined)	none
c1ccc2c(c1)nc(N1CCN(C3CCCCC3)CC1)c1nnnn12	none (no result: Pyk2 oligo antag)
C#CCOC(=O)Nc1ccc(=O)n(Cc2c(Cl)cccc2Cl)c1	none (no result: M1 antag, M1 agonist)
CC(=O)C1=C(C)NC(SCC(=O)c2ccc(Cl)c(Cl)c2)=C(C#N)C1c1ccco1 (centres undefined)	none
CCC(CC)C(=O)Nc1cccc(C(=O)Nc2ccc(S(=O)(=O)Nc3ccc(C)cc3)cc2)c1	none (no result: M1 antag, M1 agonist)
CC(=O)N(CCC(Cc1ccccc1)c1ccc2c(c1)OCO2)Cc1ccc(Cl)cc1 (centres undefined)	Cav3 T inh -3.08 (no result: M1 antag, M1 agonist)
CCOC(=O)CSc1nc2cc3c(cc2cc1CC)OCCO3	Cav3 T inh -4.59 (no result: M1 antag, M1 agonist)
Cc1ccc(Cn2ccc(=O)c(OCc3c(Cl)cccc3Cl)c2C)cc1	none (no result: M1 antag, M1 agonist)
COC(=O)c1sc(NC(=O)c2ccc(Cn3cc(Cl)cn3)o2)c(C#N)c1C	Cav3 T inh -3.73
O=C(Nc1ccc(F)c(Cl)c1)c1ccc2c(=O)n3c(nc2c1)CCCCC3	Cav3 T inh -7.7
O=C(c1cc2ccccc2oc1=O)N(Cc1cccs1)Cc1ccccc1Cl	Cav3 T inh -7.1 (no result: M1 antag, M1 agonist)
CC(=O)c1ccc(NC(=O)c2ccc(S(=O)(=O)N3CCCC3)cc2)cc1	none (no result: M1 antag, M1 agonist)
COc1ccc(N2CCN(c3ncnc4c3[nH]c3ccccc34)CC2)cc1	Pyk2 oligo antag -3.5 (no result: M1 antag, M1 agonist)
CCOc1ccc2nc(SCC(=O)NC(=O)NCc3ccco3)sc2c1	none (no result: M1 antag, M1 agonist)
Cc1ccccc1NC(=O)/C(=C/c1ccccc1)c1ccccc1	Cav3 T inh -4.78 (no result: M1 antag, M1 agonist)
O=C(O)C1CCCCC1C(=O)Nc1nc(-c2cccs2)cs1 (centres undefined)	none (no result: Cav3 T inh)
CCOC(=O)c1nnn(-c2nonc2N)c1CN(C)Cc1ccccc1	none (no result: Cav3 T inh, M1 antag, M1 agonist)
O=S(=O)(c1ccc2ccccc2c1)N1CCC(c2nc(-c3ccncc3)no2)CC1	none (no result: M1 antag, M1 agonist)
N#Cc1c(NC(=O)CSc2n[nH]c(N)n2)oc(-c2ccccc2)c1-c1ccccc1	Pyk2 oligo antag -3.4 (no result: M1 antag, M1 agonist)
CSc1cccc(NC(=O)CN(c2cc(C)ccc2C)S(C)(=O)=O)c1	Cav3 T inh -5.8, M1 antag 1.2
Cc1cccc(C)c1OCC(=O)Nc1oc(-c2ccccc2)c(-c2ccccc2)c1C#N	Pyk2 oligo antag -3.5 (no result: M1 antag, M1 agonist)
COc1ccccc1OCCn1c(C(C)O)nc2ccccc21 (centres undefined)	none
Cc1cc(C)c(S(=O)(=O)c2ccccc2)c(OC(=O)c2c(Cl)cccc2Cl)n1	Cav3 T inh -4.6 (no result: M1 antag, M1 agonist)
CCCCC(CC)C(=O)NCCCN1CCN(CCCNC(=O)C(CC)CCCC)CC1 (centres undefined)	Cav3 T inh -7.3
CCOC(=O)Cn1nnnc1C(CC)N(Cc1cccs1)Cc1cc2ccc(OC)cc2[nH]c1=O (centres undefined)	Cav3 T inh -3.7
CC(C)(C)NC(=O)COC(=O)c1cc(S(=O)(=O)N2CCCCC2)ccc1N1CCOCC1	none (no result: M1 antag, M1 agonist)
c1ccc(-n2ncc3c(N4CCN(CCOc5cccc6ccccc56)CC4)ncnc32)cc1	none (no result: M1 antag, M1 agonist)
Cc1ccccc1NC(NC(=O)c1cccs1)C(Cl)(Cl)Cl (centres undefined)	Cav3 T inh -5.9 (no result: M1 antag, M1 agonist)
O=C(Cc1cccs1)N(Cc1ccco1)C1(C(=O)NC2CCCCC2)CCCCC1	Cav3 T inh -7.14, Pyk2 oligo antag -4.23 (no result: M1 antag, M1 agonist)
COc1ccccc1NC(=O)N1CCN(c2cc(-c3ccccc3)nc3ncnn23)CC1	M1 agonist 6.3
COC(=O)c1ccc(Cn2cc(Cl)cn2)cc1	none
Cn1cc([N+](=O)[O-])c(C(=O)Nc2ccn(Cc3c(F)c(F)cc(F)c3F)n2)n1	none (no result: M1 antag, M1 agonist)
CCOC(=O)COc1ccc(S(=O)(=O)c2ccc(OCC(=O)OCC)cc2)cc1	Cav3 T inh -6.1 (no result: M1 antag, M1 agonist)
COc1ccc2c(c1)nc(SCC(=O)c1cccs1)n2C	none (no result: M1 antag, M1 agonist)
O=C(NCC1CCCO1)c1ccccc1 (centres undefined)	none (no result: M1 antag, M1 agonist)
O=C(CNC(=O)c1ccc(Cl)cc1Cl)NCCCn1ccnc1	none (no result: M1 antag, M1 agonist)
CN(Cc1ccccc1)C(=O)CCS(=O)(=O)c1ccc2c(c1)n(C)c(=O)c(=O)n2C	Cav3 T inh -4.9 (no result: Pyk2 oligo antag)
CCOc1ccc(NS(=O)(=O)c2ccc3[nH]cc(C(=O)N(CC)CC)c(=O)c3c2)cc1	M1 antag -11.3, M1 agonist 23.4 (no result: Cav3 T inh)
Cc1ccc(-c2noc(CN(C(=O)CCCCCN3C(=O)c4ccccc4C3=O)C(C)C)n2)cc1	Cav3 T inh -4.8
CC[C@@H](C)C(NC(=O)OC(C)(C)C)c1cn([C@@H](Cc2cc3ccccc3[nH]2)C(=O)N2CCN(C(=O)OC(C)(C)C)CC2)nn1 (some centres undefined)	none (no result: M1 antag, Pyk2 oligo antag, M1 agonist)
CC(C)Sc1oc(-c2ccco2)nc1S(=O)(=O)c1ccc(F)cc1	Cav3 T inh -5.31
CC1CCN(c2nc(-c3ccccc3)cc(C(F)(F)F)n2)CC1	none
COc1ccc(/C=N/NC(=O)C(=O)NCc2cccnc2)cc1OC	none (no result: M1 antag, M1 agonist)
CCN(CC)c1ccc2cc(C(=O)Nc3cccnc3N3CCOCC3)c(=O)oc2c1	M1 agonist 7.7 (no result: Cav3 T inh, Pyk2 oligo antag)
